# Source: PubChem
# PRMT1 FP inh: blocks human protein arginine methyltransferase 1 | 1.3% of 370,000 active | inhibition, % at 2.79 µM | recombinant PRMT1, activity-based probe fluorescence polarization | Q99873;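 active means inhibition above about 21% made by adding two undisclosed values, limit read from the data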
# PME-1 inh: PME-1 (human) inhibition. recombinant PME-1, FP-Rh probe fluorescence polarization. inhibition, % at 5.9 µM. 0.53% of 320,000 active. AID 2130. Q9Y570;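 active means inhibition above the campaign mean of all compounds plus 3 SD, cut at about 26% in these data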;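 further: competitive labeling of PME-1 active site by serine hydrolase directed probe; 0% = PME-1 with DMSO and 100% = wells lacking PME-1 enzyme; inhibitors block probe labeling so polarization falls and inhibition rises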
# PAD4 inh: PAD4 (human) enzyme inhibition; Q9UM07; recombinant PAD4, RCA probe fluorescence polarization; inhibition, % at 6.36 µM; 0.41% of 330,000 active;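 active means percent inhibition above a cutoff equal to the mean of all tested compounds plus 3 SD, cut at about 15% in these data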;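 further: 0% = PAD4 with RCA probe and DMSO and 100% = probe without PAD4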
# Target sequence (Q9UM07 whole entry, looked up): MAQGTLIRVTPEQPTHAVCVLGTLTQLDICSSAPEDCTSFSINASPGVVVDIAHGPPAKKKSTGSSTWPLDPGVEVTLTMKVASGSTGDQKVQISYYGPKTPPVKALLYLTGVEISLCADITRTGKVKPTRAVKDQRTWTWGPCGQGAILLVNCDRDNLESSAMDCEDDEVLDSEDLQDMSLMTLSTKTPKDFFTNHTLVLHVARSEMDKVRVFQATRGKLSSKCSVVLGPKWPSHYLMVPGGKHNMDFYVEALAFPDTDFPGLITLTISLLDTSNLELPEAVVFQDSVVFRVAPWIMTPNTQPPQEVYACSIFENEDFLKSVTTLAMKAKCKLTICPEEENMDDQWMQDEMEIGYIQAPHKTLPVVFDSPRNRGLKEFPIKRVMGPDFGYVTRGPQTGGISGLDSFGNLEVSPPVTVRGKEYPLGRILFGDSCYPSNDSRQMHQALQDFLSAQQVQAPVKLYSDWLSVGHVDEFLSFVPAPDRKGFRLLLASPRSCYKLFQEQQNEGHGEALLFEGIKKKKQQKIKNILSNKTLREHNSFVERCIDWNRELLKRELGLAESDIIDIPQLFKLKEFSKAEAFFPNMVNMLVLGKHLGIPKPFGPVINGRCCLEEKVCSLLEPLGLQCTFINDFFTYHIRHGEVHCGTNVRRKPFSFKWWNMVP
# TCR CD3 inh: blocks the human TCR-CD3 interaction; inhibition, % at 9.4 µM; 0.37% of 360,000 active; TAMRA-labeled TCR probe fluorescence, biochemical; AID 651800; in the data active means inhibition above about 19%;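 further: recombinant mutant TCR 2C K166C tagged with TAMRA read by polarization; 0% = receptor in buffer alone and 100% = receptor with positive control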
# SIAE primary: inhibitors of human sialic acid acetylesterase SIAE. SIAE FP-Rh probe binding, fluorescence polarization. inhibition, % at 9.66 µM. Q9HAT2. 0.69% of 370,000 active;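 active means inhibition above a cutoff: mean of compounds within the control limits plus 3 SD of those, cut at about 17% in these data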;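 further: 0% = plate median of compound wells and 100% = probe without SIAE protein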
# Fam108B counter: blocks mouse Fam108B hydrolase in RBBP9 counter-screen | AID 1947 | recombinant Fam108B, FP-Rh probe fluorescence polarization | 0.33% of 300,000 active | inhibition, % at 9.51 µM;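 active means inhibition above the screen mean inhibition plus 3 SD, computed separately per campaign, cut at about 18% in these data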;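 further: inhibitors lower polarization as less probe binds the enzyme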
# Fam108b confirm: Fam108b (mouse) hydrolase inhibition, confirmation assay; recombinant Fam108b, FP-Rh probe fluorescence polarization; 44% of 930 active; AID 1978; inhibition, % at 9.51 µM; shares compounds with Fam108B counter;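 active means inhibition above a limit from the primary screen, the mean over all compounds plus 3 SD, cut at about 19% in these data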;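 further: 0% = median of active Fam108b wells and 100% = catalytically dead S170A mutant; inhibitors free the probe so polarization falls as inhibition rises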
# Fam108b ABPP HTS: inhibits mouse Fam108b in gel-based ABPP; 44% of 260 active; recombinant Fam108b, fluorophosphonate probe; inhibition, % at 20 µM; shares compounds with Fam108B counter; AID 588649; in the data active means inhibition above about 40%
# * hit, by the source's call; · = no result shown; + = active, no number. Compounds with a hit are over-represented: about 2.6% of the library has one in this group of screens.
SMILES,PRMT1 FP inh,PME-1 inh,PAD4 inh,TCR CD3 inh,SIAE primary,Fam108B counter,Fam108b confirm,others
CCOc1cc(C2Nc3cccc4cccc(c34)N2)ccc1O,·,23,-17,·,·,63*,24*,
COc1ccc(NC(=S)NC(=O)/C=C/c2ccco2)cc1,1,-1,0,7,3,-1,·,
COc1ccc(OC)c(-c2csc(NC(=O)CSc3ccc([N+](=O)[O-])cc3)n2)c1,6,10,3,4,-28,21*,14,
O=C(CSc1ncnc2scc(-c3ccccc3)c12)Nc1ccc(C(=O)O)cc1,0,-2,1,1,2,0,·,
Cc1ccc(NC(=O)C2CCCN2S(=O)(=O)c2cccnc2)c(C)c1 (stereo not given),3,·,·,·,2,·,·,
CCN(c1ccccc1)S(=O)(=O)c1ccc(Cl)c(NC(=O)COC(=O)c2cc(O)c3ccccc3c2O)c1,·,40*,26*,·,·,20*,48*,
COC(=O)[C@@]12CCCCC3=C1N(CCC3)C(=O)[C@H]2CC(=O)N1CCSCC1,2,·,·,·,-3,·,·,
N#C/C(N=Nc1ccccc1O)=N\Nc1ccccc1O,10,32*,3,-8,4,39*,40*,Fam108b ABPP HTS=0
COc1cc(OC)cc(C(=O)NC2CCSC2=O)c1 (stereo not given),3,-10,-4,4,-8,1,·,
Cc1ccc(S(=O)(=O)N2CCCC2CNC(=O)C(=O)Nc2ccccc2)cc1 (stereo not given),-1,4,-1,1,3,-2,·,
Oc1c(Br)cc(Br)c(/C=N/n2c(-c3ccccc3)n[nH]c2=S)c1Br,23*,38*,-6,0,13,19*,16,
Cc1ccc(/C=C\c2nccc3c2[nH]c2ccccc23)cc1,3,-45,-5,12,7,24*,10,
CC1CC(=O)c2c(cc3c(-c4c(O)cc(O)c5c(O)c6c(cc45)OC(C)CC6=O)c(O)cc(O)c3c2O)O1 (stereo not given),·,0,12,·,·,54*,66*,Fam108b ABPP HTS=0
COc1ccc(/C=N\NC(=O)c2cc(O)c(O)c(O)c2)cc1COc1ccc(C(=O)OCC(C)C)cc1,7,42*,-12,13,17,28*,31*,
O=c1oc(-c2ccccc2Cl)nc2ccsc12,-2,2,5,-3,16,34*,32*,Fam108b ABPP HTS=85*
CCN(CC)c1ccc2c(-c3ccc(S(=O)(=O)O)cc3S(=O)(=O)[O-])c3ccc(=[N+](CC)CC)cc-3oc2c1,·,+,·,·,·,90*,166*,
COc1ccc(OCCn2cc(/C(N)=N/O)c3ccccc32)cc1,-1,6,6,-5,7,13,·,
COc1cccc(OC(C)CCN2CCC(C(O)(c3ccccc3)c3ccccc3)CC2)c1 (stereo not given),0,·,·,·,-6,·,·,
Cc1ccc(-c2nc3ncccn3c2NC(=O)c2ccccc2)cc1,1,·,·,·,2,·,·,
Cc1cccc(-c2nnc(SCC(=O)NC3CCCC3)o2)c1,-2,·,·,-4,-2,·,·,
O=C(CSc1c(F)c(F)cc(F)c1F)Nc1ccc(C2SCCS2)cc1,0,145*,0,2,10,137*,150*,Fam108b ABPP HTS=0
COC(=O)N1CCCC1c1cccc2[nH]cc(C)c12 (stereo not given),3,·,·,·,3,·,·,
COC(=O)[C@]12C[C@H](CC(=O)N3CCCC3)C(=O)N(Cc3cccc4ccccc34)C1=C[C@H](C(C)C)O[C@@H]2C1CC1,-1,·,·,·,9,·,·,
CCOc1cc(/C=C2\C(=O)N(c3nc(-c4ccc(Br)cc4)cs3)N=C2c2ccccc2)ccc1O,·,10,-10,·,·,42*,42*,Fam108b ABPP HTS=90*
COC(=O)c1cc(-c2ccccc2OC)c(=O)n2c1CCC2,2,·,·,·,-3,·,·,
SMILES,PRMT1 FP inh,PME-1 inh,PAD4 inh,TCR CD3 inh,SIAE primary,Fam108B counter,Fam108b confirm,others
N#CC1=C2SCN(c3ccccc3)CN2C(=O)CC1c1cccs1 (stereo not given),19,1,-6,4,-2,0,·,
COC(=O)c1c(N2C(=O)Nc3ccccc3N2O)sc2c1CCCC2,2,-1,-3,-3,0,-7,·,
O=C(NCCCc1ccccc1)C1CCN(c2nc(-c3ccc(Br)cc3)cs2)CC1,0,·,·,·,-2,·,·,
COc1ccccc1Oc1c(C)oc2c(CN3CCN(CCO)CC3)c(O)ccc2c1=O,1,41*,90*,0,0,47*,-7,
COc1cccc(=O)c2c(C)n(-c3ccc(C(=O)O)cc3)c(C)c12,8,-17,3,0,-2,18*,1,
O=C(Nc1ccc(C(O)(C(F)(F)F)C(F)(F)F)cc1)c1ccc(F)cc1Cl,0,·,·,·,-11,·,·,
C=CCn1c(SCC(=O)N2CCOCC2)nc2scc(-c3ccco3)c2c1=O,·,-8,-1,·,·,0,·,
O=C(CSc1nnc(NC2CCCCC2)s1)Nc1ccc2c(c1)C(=O)c1ccccc1C2=O,0,9,3,3,5,42*,3,
COc1ccc(NC(=O)N(C)C[C@H]2Oc3ccc(NC(=O)Nc4c(C)noc4C)cc3C(=O)N([C@H](C)CO)C[C@@H]2C)cc1,1,·,-6,-2,3,·,·,
Cc1c(O)ccc(C(Cc2ccc3ccccc3n2)=NO)c1O,·,·,·,·,·,·,·,Fam108b ABPP HTS=0
Cc1ccc(NS(=O)(=O)c2cc3c(cc2Cl)NC(=O)CO3)cc1C,-1,·,·,·,-1,·,·,
O=C(Nc1cc(Sc2ccccn2)cc([N+](=O)[O-])c1)c1cccc(F)c1,-1,4,-3,11,-11,21*,-5,
Cc1nn(-c2ccc(Br)cc2)c(=O)c2ccccc12,0,93*,-5,1,7,88*,-12,
COc1ccc(C(=O)N/N=C/c2ccc(OC)c(COc3ccccc3)c2)cc1,-4,-7,1,5,-4,-1,·,
COc1ccc(C(=O)NC(=S)N2CCN(C)CC2)cc1Br,4,-4,3,-5,-3,47*,2,
COc1ccc(/C=C/C(=O)NC2=NCCS2)c(OC)c1,-2,·,·,·,4,·,·,
O=C1C=CC(=O)N1c1ccccn1,5,·,·,2,4,·,·,
CCOC(=O)c1ccc(NC2=CC(=O)C(=O)c3ccccc32)cc1,7,10,-11,15,7,19*,30*,Fam108b ABPP HTS=25
O=c1cc(N2CCN(c3cccc(C(F)(F)F)c3)CC2)[nH]c(=O)n1C1CCCCC1,-1,·,·,·,1,·,·,
O=C(N/N=C/c1ccoc1)c1ccccc1,-4,-6,-2,1,3,0,·,
CCN(CC(=O)NCc1ccc(Cl)cc1)C(=O)CCC(=O)c1ccc(C)cc1,-1,0,-2,4,-6,0,·,
O=C1NC(=S)N/C1=C/c1cc2c(cc1[N+](=O)[O-])OCO2,13,15,-7,8,1,47*,12,
O=C(Nc1ccc(S(=O)(=O)Nc2nccs2)cc1)c1ccc(=O)[nH]c1,4,-19,3,18,-24,18*,10,
